Assay [1] is described as follows: qHTS assay to identify inhibitors of the type 1 interferon - major histocompatibility complex class I in skeletal muscle: Counter screen cell viability and HiBit confirmation (AID 1347412). Further: potency means the concentration at half of the fitted maximal effect. On all read-outs here: nearly all actives have a fitted effect of over 60% in size. Particulars: iHSKM muscle cells + IFN-b, HiBiT or CellTiter-Glo, 24 h; for Potency: HiBiT; for activity change, negative = inhibition: Viability, at 45.9 µM (top of the series). Put shortly:
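CRISPR HLA-B*08:01-HiBit immortalized human myoblasts (C25cl48) stimulated with 4 ng/ml IFN-beta and compounds (12-point 1:3, top 46 uM final) for 24 h at 37 C. Duplicate plates read by HiBit lytic luminescence or CellTiter Glo ATP.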
In general terms: In qHTS, concentration-response curves come from the screen itself.

Assay [2] can be described thus: Drug repurposing screens with cells derived from glioblastoma tumor samples (AID 1345199). Further: nearly all actives have a fitted effect of over 40% in size. Particulars: GBM patient neurospheres viability, ATP luminescence, 48 h. Put shortly: (§1)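 Four patient lines of CD133+ GBM neurospheres were screened at several concentrations; hits were retested in those lines plus three slower-growing GBM lines, using 48-hour treatment and ATP-based viability.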

Assay [3] concerns astro. The assay is described as above. As to conditions: viability, ATP luminescence, 48 h; series mostly up to 45.9 µM. An outline of the steps: as §1
The test system of assay [4] is Tov112D. In words: Primary qHTS to identify gynecologic anti-cancer compounds using libraries of approved drugs and bioactive compounds (AID 1345084). Further: nearly all actives have a fitted effect of over 55% in size. As to conditions: Gynecologic cancer cell panel viability, ATPlite luminescence, 48 h; series mostly up to 57.5 µM. Put shortly: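 In this quantitative HTS, cell killing is estimated from loss of ATP-dependent luciferase light. Cells see five compound concentrations over a 48 h exposure.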

Consider five compounds from PubChem BioAssay (NCATS).

“And” between values parts separate entries of the source, which are not always exact repeats. Identical values can stand only once. Records with an inconclusive call do not appear. Unmarked numbers belong to inactive results. The source made the active and inactive calls. The call rests on the fitted dose curve; in most records, active means well fitted curve in the direction sought with a large enough effect; inconclusive means small, poorly fitted or top-dose-only effect, or another doubt; inactive means no such curve, though single readings can be large; an effect the other way counts as inactive or inconclusive.
On the % scale 0 is the no-effect control and ±100 the full control effect.

Turning to `Cc1cc(Nc2cc(NC(=O)c3c(Cl)cccc3Cl)ccn2)nc(N)n1`, in assay [1], the Potency was 2790 nM (active) and the activity change, negative = inhibition is 21.4%.

Turning to `CC(C)[C@H](C(=O)Nc1ccc(C(=O)NO)cc1)c1ccccc1`, in assay [1], the Potency was 1110 nM (active) and the activity change, negative = inhibition is -7.44%.

As to `C[C@@]12O[C@@H](C[C@]1(O)CO)n1c3ccccc3c3c4c(c5c6ccccc6n2c5c31)CNC4=O`, in assay [1], the Potency is 701 nM (active) and the activity change, negative = inhibition is -0.759%.

In the case of `COc1c(N2C[C@@H]3CCCN[C@H]3C2)c(F)cc2c(=O)c(C(=O)O)cn(C3CC3)c12`, the activity, negative = cell killing in assay [2] (at 45.9 µM (top of the series), tumour line B) is 6.2% and 1.37%; in assay [2] (at 45.9 µM (top of the series), tumour line D), -16.2% and 10%; in assay [2] (at 46 µM (top of the series), tumour line A) it was -18.3%; in assay [2] (at 46.1 µM (top of the series), tumour line C), 4.44% and 2.53%. In assay [3], the Potency entry was “inactive”.

Regarding `Nc1ncnc2c1c(-c1cccc(OCc3ccccc3)c1)cn2C1CC(CN2CCCC2)C1` (stereo not drawn), the Potency entry in assay [4] is “inactive”. In addition, the Potency in assay [1] is 22200 nM (active).
